In ChEMBL document CHEMBL3988442, “University of Dundee, Small-Polar-MMV Screening Library” (2021):
Screen size: about 48,000 compounds; about 13,000 (27%) showed an effect of 50% or more. Some of the results follow.

Tested on: Wolbachia pipientis
Test: Anti-Wolbachia Cell-Based Screen
Type: functional
Design: scale not given: in the data most compounds retested in dose-response had high values
Conditions: 5 µM

| Compound | Percent Effect |
| --- | --- |
| CC(=O)N1Cc2ccccc2OC2(CCN(C(=O)C3CC3)CC2)C1 | 187.7% |
| O=C1[C@H]2CC[C@H](CN(S(=O)(=O)c3ccccc3)C2)N1Cc1cscn1 | 20.83% |
| COc1ccc(CN(C)c2nccc(-c3cn(C)nc3C)n2)cc1 | -45.72% |
| Cc1noc(CCCC(=O)NCC(c2ccco2)N2CCCCC2)n1 (stereo not given) | -0.8117% |
| CCCS(=O)(=O)CCN1CCN(c2cc(F)ccc2F)CC1 | -4.475% |
| c1cc(-c2c[nH]c([C@@H]3COCCN3C3CCCCC3)n2)ccn1 | -0.01712% |
| COCC(=O)N1CCC2(CC1)CCn1c(-c3cccc(OC)c3)cnc12 | -17.52% |
| C1CCN(CCOC2CCNCC2)C1 | -3.216% |
| CC(C)(C)CN1CC[C@H](c2nnc(Cc3c[nH]c4ccccc34)o2)C1 | 1.678% |
| CN(CCn1cccn1)S(=O)(=O)c1cccc(F)c1C#N | -19.52% |
| COCCCN1C(=O)CC[C@H]2CN(c3ccc(C(N)=O)cn3)CC[C@H]21 | -7.977% |
| O=S(=O)(Nc1ccc(N2CCOCC2)cc1)c1cccc(F)c1 | 2.423% |
| COc1ccc(C)c2c1N(C(=O)c1cnc(C)s1)CCC2 | 46.61% |
| CCN(CCC(F)(F)F)S(=O)(=O)c1cccc(F)c1C#N | -15.21% |
| O=C(Cc1ccsc1)N1CCCC2(COCCN(CC3CC3)C2)C1.O=C(O)C(F)(F)F (stereo not given) | -6.273% |
| O=C(NCc1nncn1C1CC1)Nc1ccc(OC2CCC2)c(F)c1 | 8.636% |
| Cc1ccc(CN2CCn3c(CNC(=O)c4cccn4C)cnc3C2)s1.O=C(O)C(F)(F)F | 57.4% |
| CCc1cnc(NCC(c2cccnc2)N2CCOCC2)nc1 (stereo not given) | 1.67% |
| NC(=O)c1ccc(CNC(=O)NCc2cc[nH]n2)cc1 | 0.637% |
| O=C(NC1(c2nnn(CC3CC3)n2)CCCC1)c1ccccc1 | -31.69% |
| Cc1ccc(C(=O)N2CCCCC2CNC(N)=O)s1 (stereo not given) | -21.76% |
| O=C(Cn1cc(Cl)cn1)Nc1ccc2c(c1)OCCCO2 | -3.42% |

| Compound | Percent Effect |
| --- | --- |
| CC(C)Oc1ccc(-c2csc(Cn3ccc(=O)[nH]c3=O)n2)cc1 | -3.236% |
| N#Cc1ccc(N2CCC3(CC2)CC(OCc2cccnc2)CO3)cc1.O=C(O)C(F)(F)F (stereo not given) | 6.886% |
| CN(Cc1ccon1)C1CCN(c2cccc(-c3cscn3)c2)CC1 | -11.17% |
| Cc1ccc(-n2cc(S(=O)(=O)Nc3cccc(C(=O)O)c3C)cn2)cc1 | 125.3% |
| COc1ccccc1-c1ncc(CN2C[C@H](O)[C@@H](N3CCCC3)C2)s1 | 6.619% |
| Cc1ccc(CN2CCC3(CCC3NS(=O)(=O)c3ccccc3)CC2)o1.O=C(O)C(F)(F)F (stereo not given) | -9.512% |
| COCCCN1CC2(CCCN(c3ncc4nc[nH]c4n3)C2)CCC1=O (stereo not given) | -4.995% |
| O=C(O)C(F)(F)F.O=C(c1ccoc1)N1CCCC2(CCC(=O)N2Cc2ccncc2)C1 (stereo not given) | -1.829% |
| O=C(NC[C@H]1OC[C@@H](NCc2ccccc2F)[C@@H]1O)c1ccc(F)cc1 | -2.288% |
| COc1c(CNCc2cccc(Cn3cncn3)c2)c(C)nn1C | 94.36% |
| CN1CCCN(c2cnn(Cc3ccc(C(C)(C)C)cc3)c(=O)c2)CC1 | 10.83% |
| CCC(C)Oc1ccc(CNCCNS(C)(=O)=O)cc1Cl (stereo not given) | 97.61% |
| CNCC(=O)N1CCC(c2cccc(Oc3ccccc3)n2)CC1 | 178.2% |
| Cc1cc(C(=O)N2CC[C@H](N3CCOCC3)[C@H](CCCO)C2)c(C)n1C | -10.4% |
| O=C(N[C@@H]1CN(c2ncccn2)C[C@@H]2CCCO[C@@H]21)c1cccnc1.O=C(O)C(F)(F)F.O=C(O)C(F)(F)F | -5.975% |
| CC(C)(O)CN1CCN(C(=O)COC2CCCC2)CC1 | -11.71% |
| CCn1c(CN(C)C(C)CSC)nc2c(F)cccc21 (stereo not given) | -3.593% |
| c1ccc2oc(CN3CCOC(Cn4cccn4)C3)nc2c1 (stereo not given) | 90.04% |
| O=C(O)C(F)(F)F.c1nc2c(c(C3CC3)n1)CCN(Cc1ccc3c(c1)OCO3)CC2 | -14.88% |
| CCN(CCCNc1ncnc2cc(F)c(F)cc12)S(C)(=O)=O | -17.06% |
| Cc1ccc(C(=O)N(C)Cc2nccn2CC(F)(F)F)cn1 | 108.9% |
| CC(C)c1nc2c(n1C)CCN(CCCc1nc3ccccc3o1)C2 | -2.699% |

| Compound | Percent Effect |
| --- | --- |
| CN(C)C(=O)CN1C(=O)CCC12CCN(Cc1ccsc1)CC2.O=C(O)C(F)(F)F | 105.6% |
| Cc1cccc(S(=O)(=O)N2Cc3nccn3CC(CN(C)C)C2)c1 (stereo not given) | 117.9% |
| CN1CCOC(CNCc2ccc(OCc3ccccn3)cc2)C1 (stereo not given) | 111% |
| O=C(O)C(F)(F)F.c1cnc(N2CC3(CCN(C4CCOCC4)CC3)c3ccccc32)nc1 | 5.791% |
| O=C(NCCNc1ccc(C(F)(F)F)cn1)c1ccc(Br)cc1F | 1.294% |
| CN(CCCNC(=O)Nc1ccc(C#N)cc1)CC(F)(F)F | 3.488% |
| Cc1nc(NC2CCCC2)cc(C2CCN2C(=O)c2ccccn2)n1 (stereo not given) | 140.6% |
| CC(C)c1nn(C)c(Cl)c1CNCC(=O)N1CCN(C)CC1.Cl | 99.42% |
| CCC(=O)N1CCC2(CC1)CC(CC(=O)N(C)C)c1ccc(F)cc12 (stereo not given) | 103% |
| CC(C)c1ccc(C(=O)N2CCOCC2CC(=O)c2ccco2)cn1 (stereo not given) | 178.1% |
| COCC(C)(O)CNC(=O)Nc1cccc(OC)c1OC (stereo not given) | 4.697% |
| COCCN(CC1CC1)c1nc(CCN)nc2ccccc12 | 101.5% |
| Cc1cc(Br)oc1C(=O)N1CCCN(CC(N)=O)CC1 | -7.615% |
| Cc1nc2cc(O)nn2c(C)c1CCC(=O)N(C)CCC(C)C | 96.83% |
| O=C(NCc1nc(NC2CCCC2)c2cc(Cl)ccc2n1)c1cncs1 | -2.993% |
| CCO[C@@H]1CCN(C(=O)c2ccnnc2)[C@@H]1Cc1cnn(C)c1 | -9.757% |
| O=C(Nc1ccccc1)NC1CCN(C2CCOC2)CC1 (stereo not given) | -12.98% |
| CC(C(=O)NC1(C#N)CCCCC1)N1CCc2c(ncn2C2CC2)C1 (stereo not given) | 2.173% |
| COc1c(CNC2CCCc3ccccc32)c(C(C)C)nn1C (stereo not given) | -2.774% |
| O=C1CCc2cc(S(=O)(=O)NCc3cc4n(n3)CCNC4)ccc2N1 | -63.18% |
| CC[C@@H](CO)NC(=O)c1cc(COc2ccc(OC)cc2Cl)[nH]n1 | -9.741% |
